This is an account of results in PubChem BioAssay AID743279 (National Center for Advancing Translational Sciences (NCATS), 2014).

SMILES strings stand for the structures. About 17,000 (4.7%) of roughly 360,000 compounds were called active. Another 5% or so got no clear call; they are omitted. This is one part of a sample in which actives are shown more often than they occur. Rule as the data show it: active = activity change below about -50%; inconclusive = mostly about -30% to -49%; inactive = weaker than that.
% is scaled to controls: 0 for no effect and ±100 for the full control effect.

The nature of this test: qHTS for Inhibitors of Inflammasome Signaling: IL-1-beta AlphaLISA Primary Screen. To be noted: THP-1 LPS/ATP IL-1B secretion, 16 h; at 57.5 µM, stronger effect = lower value. In a few lines: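 Secreted IL-1B measured by AlphaLISA bead assay after 16 h compound exposure of THP-1 cells; compounds (final up to 57.5 uM) added 1 h before LPS (250 ng/mL) and ATP (1.25 mM) stimulation; lower signal means less secretion.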
For orientation: In qHTS, concentration-response curves come from the screen itself.
`COc1ccc(NS(=O)(=O)c2cc(NC(=O)CC(=O)c3ccc([N+](=O)[O-])cc3)ccc2C)cc1`: the activity change is -19.6% (inactive).
To `C/C(=N/Nc1ccc(Cl)cc1)c1cnnc(-c2ccccc2)n1` belongs 58.2% (inactive); to `CCC(c1nnnn1Cc1ccccc1)N(Cc1cc2cc(OC)ccc2[nH]c1=O)CC1CCCO1` (stereo unspecified), 0% (inactive); to `C[C@H]1Cn2cnc(C(=O)N[C@H](C)c3ccccc3)c2C(=O)N1`, 56.9% (inactive).
As for `C[n+]1cccc(C(=O)O)c1`, the activity change was -10.8% (inactive).
To `Cc1ccc(SC(=O)COc2ccc(C)c(C)c2)cc1` belongs -70% (active); to `CCC1C/C(=C/c2cccs2)C(=O)/C(=C/c2cccs2)C1` (stereo unspecified), -5.91% (inactive).
In the case of `Cc1ccc2sc(N(CCN(C)C)C(=O)/C=C/c3cccs3)nc2c1C` it was 6.57% (inactive); in that of `COc1ccccc1NC(=S)NC(=O)C(C)C`, 3.02% (inactive).
To `CN1CCN(S(=O)(=O)c2cccc(C(=O)Nc3cccc(S(N)(=O)=O)c3)c2)CC1` belongs 6.7% (inactive); to `COC(=O)C(NC(=O)c1ccc(OC)cc1)(Nc1ncc(S(=O)(=O)c2ccc([N+](=O)[O-])cc2)s1)C(F)(F)F` (stereo unspecified), -99.1% (active).
For `O=C(OCc1ccccc1)N1CCC2CC1c1cc(N3CCN(S(=O)(=O)c4cc(Cl)cc(Cl)c4)CC3)ccc12` (stereo unspecified), the activity change was 21.9% (inactive).
In the case of `CC(=O)N1C[C@@H](CO)[C@@H](N(C)C(=O)c2ccco2)C[C@H]1c1ccccc1`, the activity change is 11.5% (inactive).
In the case of `CCc1nc(SCC(=O)NNC(=O)c2ccc(C)cc2)c2ccccc2n1` it was -0.629% (inactive); in that of `CNC(=O)c1ccsc1NC(=O)c1ccc(S(=O)(=O)N2CCc3ccccc32)cc1`, -11.5% (inactive).
In the case of `C=CC(=O)OCCOCCOCCOCCOC(=O)C=C` it was -108% (active); in that of `C=CCNc1nc(N)c([N+](=O)[O-])c(NC2CCCCC2)n1`, 66.3% (inactive).
To `COc1ccccc1NC(=O)c1cc(Cl)nc2ccccc12` belongs 46.4% (inactive); to `CC(=O)N1Cc2cc(C(=O)NCc3cccc(F)c3)nc(-c3cccc(C4=CCCC4)c3)c2[C@H]1CCO`, -67.2% (active).
With `CCCCC[C@H](C)N1C[C@@H](COCc2ccccc2)Oc2cc(N3CCC[C@@H]3CO)ccc2S1(=O)=O`, the activity change is 0.594% (inactive).
In the case of `CCOc1ccc(OCc2cccc(C(=O)N(CC)CC)c2)cc1` it was 0% (inactive); in that of `COC(=O)c1ccccc1Sc1c(/C=N/OCc2ccc(Cl)cc2)c(C(F)(F)F)nn1C`, 20.2% (inactive); in that of `CCOc1ccc(Br)cc1S(=O)(=O)Nc1cccc(S(=O)(=O)N(CC)CC)c1`, -3.12% (inactive).
To `CC(C)(C)C(=O)N1CCC[C@@]1(CO)C(=O)O` belongs 1.41% (inactive); to `Cc1ccccc1C(OCC(O)CN1CCCCC1CCO)c1ccccc1` (stereo unspecified), -10.1% (inactive); to `CCOc1ccccc1-c1cc(C(=O)N2CCOCC2)c2ccccc2n1`, -12% (inactive).
In the case of `CSCCC(NS(=O)(=O)c1ccc(C)cc1)C(=O)NCCc1c[nH]c2ccccc12` (stereo unspecified), the activity change is -1.87% (inactive).
As to `COc1ccc2c(c1)c(=Cc1ccc(N(C)C)cc1)c1cc(-c3ccccc3)[n+](C)n12`, the activity change is -118% (active).
Turning to `Cc1ccccc1N/N=C/c1ccc(N2CCOCC2)cc1`, the activity change is 0.147% (inactive).
In the case of `Cc1ccc(C2=NN(C(=O)CSc3nc(N)cc(N)n3)C(c3ccco3)C2)cc1` (stereo unspecified) it was -23.3% (inactive); in that of `COc1ccc(C2CC(c3cccs3)=NN2C(=O)CSc2nncs2)cc1OC` (stereo unspecified), -14.9% (inactive).
For the compound `CCOC(=O)N1CCN(C(=O)C[C@@H]2C[C@@]3(C(=O)OC)CC(C)(C)CC=C3N(Cc3ccco3)C2=O)CC1`, the activity change was 5.52% (inactive).
In the case of `CCCCn1nnnc1C1(C)CCC(=O)N1Cc1ccc(OC)c(OC)c1` (stereo unspecified) it was 0% (inactive); in that of `COC(=O)c1cc2c(N)c(C(=O)c3ccc(Cl)cc3)sc2nc1C(OC)OC`, -7.51% (inactive); in that of `CCN1C(=O)C(CC(=O)Nc2cc(C)ccc2C)SC1=Nc1ccc(S(N)(=O)=O)cc1` (stereo unspecified), -5.39% (inactive).
To `COc1ccc(C(CNC(=O)c2ccc(OCc3cscn3)cc2)N2CCCC2)cc1` (stereo unspecified) belongs -24.7% (inactive); to `Cc1ccc([C@H]2N[C@]3(CCCN(CC4CCCCC4)C3=O)[C@H]3C(=O)N(Cc4ccccc4)C(=O)[C@@H]23)cc1`, -9.33% (inactive); to `COc1ccccc1NC(=O)Nc1nc(CC(=O)Nc2ccccc2F)cs1`, -1.21% (inactive).
To `S=C(NCC1CCCO1)N1CCN(c2ccc(Cl)c(Cl)c2)CC1` (stereo unspecified) belongs -64.9% (active).
On to `C=CCc1cc(S(=O)(=O)c2ccc(O)c(CC=C)c2)ccc1O`, for which the activity change is 8.87% (inactive).
To `O=C1OCCC1=COCCCCOC=C1CCOC1=O` belongs 2.81% (inactive).
In the case of `Cc1cccc(NC(=O)CSc2nc3[nH]ncc3c(=O)[nH]2)c1` it was 9.71% (inactive); in that of `CC(=O)Nc1ccc(C=Cc2ccc([N+](=O)[O-])cc2)cc1`, -18.6% (inactive); in that of `CCCc1cc(=S)n2c([nH]c3ccccc32)c1C#N`, -9.7% (inactive).
To `Cc1nc2ccccc2nc1N/N=C/c1ccc(O)cc1O` belongs 144% (inactive); to `O=C(NCC(=O)N1CCN(c2ccccc2F)CC1)c1cccs1`, 16.6% (inactive); to `Cc1cc(NC(=O)CSc2ncc(C(F)(F)F)cc2Cl)no1`, -7.22% (inactive).
Regarding `COc1cc(C=NC2CCCCC2)ccc1O`, the activity change was 9.61% (inactive).
`O=c1cc(N2CCCCC2)c(-c2ccccc2)nn1Cc1cccc(F)c1`: the activity change is -2.53% (inactive).
In the case of `CC(=O)N1CCN(Cc2cc(=O)oc3cc(C)ccc23)CC1` it was 19.5% (inactive).
To `C/C(=N\OCC(=O)O)c1ccc(Cl)cc1` belongs 0% (inactive); to `CN1CCN(c2nc(Nc3ccc(O)cc3)nc3ccccc23)CC1`, -96.2% (active).
In the case of `CC1=C(C(=O)N2CCOCC2)CC(CC(=O)NCc2ccco2)C(=O)N1Cc1ccc(F)cc1` (stereo unspecified) it was 17.5% (inactive).
Turning to `CC(C)(C)S(=O)N1Cc2cc(C(=O)NCCCN3CCOCC3)nc(-c3cccc(-c4cc5ccccc5o4)c3)c2[C@H]1CCO` (stereo partly specified), the activity change was -27.7% (inactive).
In the case of `CCOC(=O)c1[nH]ncc1CN1CCCC(C(=O)c2ccc(OC)cc2C)C1` (stereo unspecified) it was 0% (inactive).
In the case of `CC1(C(=O)NCc2cccc3ccccc23)CCN1Cc1ccc(-c2ccccc2)o1` (stereo unspecified) it was -22.3% (inactive); in that of `O=c1[nH]c(N2CCN(Cc3ccc4c(c3)OCO4)CC2)nc2c1CCCC2`, 4.34% (inactive).
To `COc1cc(OC)c(C(=O)NNC(=O)c2ccccc2-n2cccc2)cc1OC` belongs 3.76% (inactive); to `CCCCCCCCCCCCCCCC(=O)OC/C=C(C)/C=C/C=C(C)/C=C/C1=C(C)CCCC1(C)C`, -8.52% (inactive); to `CCOC(=O)c1cc(C)nc(S(C)(=O)=O)c1C#N`, -106% (active).
Turning to `N#C/C(=C/c1ccc(-c2ccccc2[N+](=O)[O-])o1)C(=O)NCCN1CCCCC1`, the activity change is -54.1% (active).
In the case of `COc1ccccc1C(=O)Nn1c(-c2cccs2)nc2ccccc2c1=O` it was -3.33% (inactive); in that of `Cc1cc(OCC(=O)Nc2nccs2)c2c(C)c(C)c(=O)oc2c1`, 6.37% (inactive); in that of `NC(=O)C1CCN(C(=O)COc2cccc3cccnc23)CC1`, 0.882% (inactive).
In the case of `Cc1ccnc(NS(=O)(=O)c2ccc(NC(=O)c3oc4ccc(F)cc4c3C)cc2)n1` it was 4.03% (inactive); in that of `CCCC[C@@H]1CN=C(N)N1CCc1cc(C(F)(F)F)cc(C(F)(F)F)c1`, -103% (active); in that of `COc1ccccc1Cc1c(-c2ccc(Cl)cc2)nc2ccc(Cl)cn12`, 16.9% (inactive).
`CCN1CCN(C(=O)CSc2ccc(C)cc2)CC1`: the activity change was -5.59% (inactive).
To `CCN1CCN(CCNC(=O)c2ccc3c(c2)NC(=O)/C(=C\c2cccc(Cl)c2)S3)CC1` belongs 12.3% (inactive); to `CCn1c(SCC(=O)Nc2nc(C)cs2)nnc1C(C)NC(=O)c1ccccc1` (stereo unspecified), -6.67% (inactive); to `CN1CCN(CCC(=O)N/N=C/C=C2\N(C)c3ccccc3C2(C)C)CC1`, 10.2% (inactive).
As to `CCCCN1CC(COc2ccccc2)Oc2cccc(F)c2S1(=O)=O` (stereo unspecified), the activity change is -1.95% (inactive).
To `S=c1[nH]nc(-c2cccs2)n1/N=C/c1cccs1` belongs 2.13% (inactive).
To `CCNC(=O)C1(C)CCN(Cc2ccc(C(=O)OCC)o2)C1` (stereo unspecified) belongs 0% (inactive); to `CCCCN1C(N)=NC[C@@H]1Cc1ccccc1`, 5.9% (inactive); to `COc1cccc(CN(C)CC(O)COC(c2ccccc2)c2ccccc2C)c1` (stereo unspecified), -77% (active).
To `Clc1ccc(CN2CCN(/N=C/c3cccnc3)CC2)cc1` belongs 11.9% (inactive); to `COc1ccc(S(=O)(=O)N(C)C[C@H]2OCc3cnnn3CCCC(=O)N([C@H](C)CO)C[C@H]2C)cc1`, -20% (inactive).
Turning to `CCCCCOC(=O)c1ccc(N2C(=O)C3C4C=CC(C4)C3C2=O)cc1` (stereo unspecified), the activity change was -71.4% (active).
To `O=C(NCCCN1CCOCC1)c1cn(-c2ccccc2)nc1-c1ccc(F)cc1` belongs -7.44% (inactive); to `O=C(OCc1cn(-c2ccc(Cl)c(Cl)c2)nn1)c1ccccc1Cl`, -2.76% (inactive); to `CC(=O)NC(C)c1nc2ccccc2n1Cc1ccccc1F` (stereo unspecified), 21.9% (inactive).
In the case of `C/C(=N\Nc1ccc(Cl)nn1)c1ccccc1O` it was -63.2% (active); in that of `O=C(CSc1c2c(nc3ccc(Cl)cc13)CCCC2)NCc1ccco1`, -92.7% (active).
For `O=C(C[C@H]1C[C@@H]2c3cc(NC(=O)C4CCC4)ccc3O[C@@H]2[C@H](CO)O1)NC1CCCCC1`, the activity change was 13% (inactive).
To `Cc1ccc(S(=O)(=O)N(C)c2ccc(OCC(=O)NC3=NCCS3)cc2)cc1` belongs 23% (inactive).
For the compound `CS(=O)(=O)N1CCCC(C(=O)Nc2ccccc2C(F)(F)F)C1` (stereo unspecified), the activity change is 8.14% (inactive).
In the case of `C[C@H]1CN([C@@H](C)CO)C(=O)CCCn2cc(nn2)CO[C@@H]1CN(C)S(=O)(=O)c1ccc(-n2cccn2)cc1` it was -21.5% (inactive).
In the case of `CCOC(=O)C1=C(N)N(c2ccc(C)cc2)C2=C(C(=O)CCC2)C1c1cccs1` (stereo unspecified) it was -55.3% (active).
In the case of `CCOc1ccc(CCN2C(=S)N([C@@H](CC(C)C)CN3CCC[C@@H]3CN3C(=S)NC[C@@H]3Cc3ccc(O)cc3)C[C@@H]2Cc2ccc(O)cc2)cc1`, the activity change is -64.1% (active).
Take `CCOC(=O)C1(C)CCCN(C(=O)c2ccc(F)c(Cl)c2)C1` (stereo unspecified): the activity change is 7.31% (inactive).
